The results in this text go back to the supplement of paper PMC12297408.

The assay deals with Plasmodium falciparum NF54/iGP1_RE9H ulg8 stage V gametocytes. Nature of the assay: gametocyte viability (luciferase signal relative to DMSO control) (% of DMSO control); higher = less gametocytocidal activity, active = 50 or less. The settings on record: exposure time: 72 h. Summed up:
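Viability was calculated relative to the mean of DMSO vehicle wells on each plate. Day-12 stage V gametocytes of line NF54/iGP1_RE9Hulg8 (~2.5% gametocytemia, 3% hematocrit, 0.5% Albumax II medium) were exposed in 96-well plates to compounds at final 10 µM or 1 µM, one well each, for 72 h at 37 °C. Luminescence was then read on an IVIS Lumina II after D-luciferin addition.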

Structures are written as SMILES. A number with no mark means an inactive call.

For the compound `CCN(CCO)CCCOc1ccc2c(Nc3cc(CC(=O)Nc4cccc(F)c4)[nH]n3)ncnc2c1` [Barasertib (AZD1152-HQPA)], the gametocyte viability by setting is: (concentration: 1 µM) 104; (concentration: 10 µM) 93.1.
Taken in the same sequence, the figures for `N#CC(=C(/N)Sc1ccccc1N)/C(C#N)=C(\N)Sc1ccccc1N` were 94.3 and 95.9.
Taken in the same sequence, the figures for `O=C(Nc1cccc(Cl)c1)Nc1ncc(CCNc2ncnc3ccsc23)s1` were 110 and 120.
On the same counts, the results for `C=CC(=O)c1ccc2ccccc2c1` are 101 and 106.
For the compound `Cn1cc(C2=C(c3ccc(Cl)cc3Cl)C(=O)NC2=O)c2ccccc21`, the gametocyte viability runs as follows: (concentration: 1 µM) 97.8; (concentration: 10 µM) 112.
Taken in the same sequence, the figures for `Cc1[nH]c(/C=C2\C(=O)Nc3ccc(S(=O)(=O)N(C)c4cccc(Cl)c4)cc32)c(C)c1C(=O)N1CCN(C)CC1` were 107 and 92.8.
Taken in the same sequence, the figures for `Cc1ccc(NC(=O)c2ccc(CN3CCN(C)CC3)cc2)cc1Nc1nccc(-c2cccnc2)n1` [Imatinib (Gleevec)] were 104 and 110.
On the same counts, the results for `N#CC1(c2ccc(NC(=O)c3cccnc3NCc3ccncc3)cc2)CCCC1` [Apatinib (YN968D1)] are 96 and 95.4.
For `COC(=O)Nc1ccc(-c2nc(N3CCOCC3)c3cnn(C4CCN(C(=O)OC)CC4)c3n2)cc1`, the gametocyte viability (concentration: 1 µM) is 97.3 and the gametocyte viability (concentration: 10 µM) is 97.2.
Taken in the same sequence, the figures for `COc1ccc(-c2cc3c(C)nc(N)nc3n([C@H]3CC[C@H](OCCO)CC3)c2=O)cn1` were 95.3 and 84.2.
On the same counts, the results for `CCS(=O)(=O)Nc1ccc2[nH]c(O)c(C(=Nc3ccc(CN4CCCCC4)cc3)c3ccccc3)c2c1` [Hesperadin] are 110 and 108.
With `Cc1cc(Nc2cc(N3CCN(C)CC3)nc(/C=C/c3ccccc3)n2)n[nH]1`, the gametocyte viability was 90.7 (concentration: 1 µM) and 71.4 (concentration: 10 µM).
With `O=c1cc(N2CCOCC2)oc2c(-c3cccc4c3sc3ccccc34)cccc12`, the gametocyte viability is, setting by setting: (concentration: 1 µM) 106; (concentration: 10 µM) 105.
Taken in the same sequence, the figures for `O=C(NC1CCNCC1)c1n[nH]cc1NC(=O)c1c(Cl)cccc1Cl` were 99.2 and 69.7.
With `NC(=O)c1ccc(N(C(N)=O)c2c(F)cccc2F)nc1-c1ccc(F)cc1F`, the gametocyte viability (concentration: 1 µM) is 99.2 and the gametocyte viability (concentration: 10 µM) was 103.
On the same counts, the results for `NCCNS(=O)(=O)c1cccc2cnccc12` are 105 and 107.
With `Cc1cccc(-c2[nH]c(C(C)(C)C)nc2-c2ccc3nccnc3c2)n1`, the gametocyte viability is 94.4 (concentration: 1 µM) and 91.7 (concentration: 10 µM).
Turning to `CC(C)n1cnc2c(NCc3ccccc3)nc(NCCO)nc21` [N9-isopropyl-olomoucine], the gametocyte viability is 92.7 (concentration: 1 µM) and 91 (concentration: 10 µM).
Turning to `CC1CNCCN1S(=O)(=O)c1cccc2cnccc12` (configuration not stated), the gametocyte viability is 97.5 (concentration: 1 µM) and 97.9 (concentration: 10 µM).
Taken in the same sequence, the figures for `CC(=O)Nc1cccc(-n2c(=O)n(C3CC3)c(=O)c3c(Nc4ccc(I)cc4F)n(C)c(=O)c(C)c32)c1` were 102 and 82.7.
For `COc1ccc(-c2ccc3c(N4CCOC[C@@H]4C)nc(N4CCOC[C@@H]4C)nc3n2)cc1CO`, the gametocyte viability runs as follows: (concentration: 1 µM) 96.5; (concentration: 10 µM) 78.9.
Turning to `CCCCCCCCCCCCC/C=C/[C@@H](O)[C@@H](N)CO` [D-erythro-Sphingosine], the gametocyte viability is, setting by setting: (concentration: 1 µM) 113; (concentration: 10 µM) 119.
Taken in the same sequence, the figures for `Cc1cc(C(=O)NOCCO)c(Nc2ccc(I)cc2F)n(C)c1=O` were 90.8 and 92.8.
On the same counts, the results for `N#Cc1c(O)c2c(-c3ccc(-c4ccccc4O)cc3)csc2[nH]c1=O` are 97.7 and 105.
For `CC(C)c1cnc(NC(=O)Cc2ccccc2)s1`, the gametocyte viability by setting is: (concentration: 1 µM) 94.5; (concentration: 10 µM) 92.
Taken in the same sequence, the figures for `CC(C)(C)c1cnc(CSc2cnc(NC(=O)C3CCNCC3)s2)o1` were 104 and 101.
On the same counts, the results for `COc1ccc2c3n(c(=NC(=O)c4cccnc4)nc2c1OC)CCN3` are 94.4 and 101.
Taken in the same sequence, the figures for `Nc1nc(N)c2nc(-c3cccc(O)c3)c(-c3cccc(O)c3)nc2n1` were 110 and 109.
`COc1cc2ncnc(Nc3cccc(Br)c3)c2cc1OC`: the gametocyte viability reads like this: (concentration: 1 µM) 95.6; (concentration: 10 µM) 114.
On the same counts, the results for `CNC(=O)c1cc(COc2nnc(Nc3ccc(Cl)cc3)c3ccoc23)ccn1` [Telatinib (BAY 57-9352)] are 115 and 115.
Taken in the same sequence, the figures for `Cn1cnc2nc(NCCO)nc(NCc3ccccc3)c21` [Iso-olomoucine] were 95 and 102.
